aDG glyco up: activators of alpha-DG glycosylation, primary screen, uHTS, Pro5-aDG cells, AlphaScreen; alpha-DG glycosylation AlphaScreen (IIH6); 0% Pro5, 100% B10-LARGE cell signal; activation, % at 10 µM; actives 0.22% (n = 360,000);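 active = activation of at least 8% versus controls, or a plate z-score of at least 8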;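 note: Pro5 are CHO cells carrying HIG-tagged alpha-DG that lacks glycosylation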
GRIN3A LBD mod: binders of NR3A ligand-binding domain, primary screen, biophysical, differential scanning fluorimetry, uHTS. Glutamate receptor ionotropic, NMDA 3A (GRIN3A) ligand-binding domain. NR3A LBD differential scanning fluorimetry, Tm shift; 0% = protein alone, 100% = glycine-bound protein. Tm shift relative to glycine control, % at 25 µM. actives 2.5% (n = 340,000). AID 1259313, 2017;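 active = melting temperature shift of at least 10% of the positive control shift, at one fixed dose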
FAS TE block: FAS thioesterase domain inhibitors, primary screen, biochemical, fluorescence intensity, uHTS; actives 0.67% (n = 360,000); recombinant FAS-TE, OMFH fluorogenic substrate, fluorescence endpoint; inhibition, % at 15 µM; Fatty acid synthase (Homo sapiens), P49327;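 active = compounds whose normalised, plate-corrected inhibition of enzyme fluorescence in the single-dose primary screen is 50% or more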
ADAM17 inh: ADAM17 inhibitors, primary screen, biochemical, QFRET | inhibition, % at 6.95 µM | recombinant ADAM17, EDANS/DABCYL FRET peptide cleavage | Disintegrin and metalloproteinase domain-containing protein 17 (Homo sapiens), P78536 | actives 0.83% (n = 370,000) | AID 720648, 2013;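 active = inhibition above the mean of compounds lying between control limits plus 3 SD, set per campaign, cut at about 8.5% in these data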
Target sequence (P78536 215-824 limits assumed): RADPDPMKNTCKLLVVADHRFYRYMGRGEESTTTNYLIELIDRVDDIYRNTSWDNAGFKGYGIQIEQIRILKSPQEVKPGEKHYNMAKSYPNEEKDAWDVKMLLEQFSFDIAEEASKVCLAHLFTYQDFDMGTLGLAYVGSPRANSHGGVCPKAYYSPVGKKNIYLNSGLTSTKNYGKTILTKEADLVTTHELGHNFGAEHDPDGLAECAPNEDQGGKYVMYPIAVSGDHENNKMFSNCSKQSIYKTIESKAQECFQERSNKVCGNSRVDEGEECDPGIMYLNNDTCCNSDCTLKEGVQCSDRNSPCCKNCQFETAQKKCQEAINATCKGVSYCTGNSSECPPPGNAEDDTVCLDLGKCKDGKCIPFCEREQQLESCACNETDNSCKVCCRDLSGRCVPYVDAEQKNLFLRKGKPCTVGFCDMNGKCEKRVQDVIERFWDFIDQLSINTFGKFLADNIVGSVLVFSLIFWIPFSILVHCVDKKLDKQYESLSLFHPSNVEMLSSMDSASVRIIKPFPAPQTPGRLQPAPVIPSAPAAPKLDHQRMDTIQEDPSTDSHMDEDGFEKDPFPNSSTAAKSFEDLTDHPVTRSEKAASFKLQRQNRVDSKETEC
ADAM10 inh: human ADAM10 inhibitors, primary screen, biochemical, QFRET, HTS. recombinant ADAM10, EDANS/DABCYL FRET peptide cleavage, 3 h. inhibition, % at 7 µM. actives 0.62% (n = 370,000);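 active = inhibition above a per-campaign cutoff equal to the mean of compounds falling between control-based bounds plus 3 SD, cut at about 20% in these data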
Numbers stand for hits; 0 = inactive; - = not tested or not shown. A selection: hits, their analogues and other compounds. The true share with any hit is near 4%.

SMILES	aDG glyco up	GRIN3A LBD mod	FAS TE block	ADAM17 inh	ADAM10 inh
CCN1C(=O)[C@H]2[C@@H](c3ccc(-c4ccccc4)cc3)N[C@@](Cc3ccccc3)(C(=O)OC)[C@H]2C1=O	0	0	0	0	0
CCOc1ccc(NC(=O)c2ccc(NC(=O)c3ccc(NC(N)=O)cc3)cc2)cc1	0	26.8	0	0	0
Fc1ccc(N/N=C/c2ccncc2)c(F)c1	0	23	0	0	0
O=[N+]([O-])c1ccc2nc(-c3ccc(Cl)cc3)n(OCc3ccccc3)c2c1	0	18	0	0	0
COc1ccc(C(=O)Nc2ccc(NC(=O)c3ccccc3)cc2)cc1S(=O)(=O)N1CCOCC1	0	32	0	0	0
O=C(CN1CCCC1)Nc1ccc(NC(=O)Nc2ccccc2Cl)cc1	0	0	0	0	0
O=C(Nc1ccccc1O)c1ccccc1O	0	15	0	0	0
O=C(Nc1cccc(-c2nc3ccccc3s2)c1)c1cccs1	0	11.8	0	0	0
COc1cc(C(=O)N/N=C/c2ccc(OC(=O)c3cccc(C)c3)cc2)ccc1O	0	22.2	0	0	0
O=C(/C=C/c1ccccc1)NNC1=NS(=O)(=O)c2ccccc21	0	0	0	0	0
CCC1CCc2c(sc(NC(=O)CSc3nc(-c4ccco4)cc(C(F)(F)F)n3)c2C#N)C1 (configuration not stated)	0	12.1	0	0	0
CCCc1cc(-c2n[nH]c(C)c2-c2ccc(C(=O)OCC)o2)c(O)cc1O	0	34.7	0	0	0
CCCN(CCC)Cc1c(C(=O)N/N=C/c2ccc(Br)cc2)nnn1-c1nonc1N	0	22	0	0	0
Cc1cc(NC(=S)N(Cc2cccc(Br)c2)CC2CCC(C(=O)O)CC2)ccc1Cl (configuration not stated)	0	0	0	0	0
COc1cc(C2c3cc4c(cc3OC(N3CCCCC3)C2C)OCO4)cc(OC)c1O (configuration not stated)	0	0	0	0	0
O=C(Nc1cccc(-c2csc(Nc3ccccc3)n2)c1)c1ccccc1	0	11	0	0	0
O=C(NCCO)Nc1ccc(Cl)cc1	0	0	0	0	0
COC(=O)C1OC(OC2CC[C@]3(C)C(CC[C@@]4(C)[C@@H]3CC=C3[C@@H]5CC(C)(C)CC[C@]5(C(=O)OC5OC(CO)C(O)C(O)C5O)CC[C@]34C)C2(C)C)C(O)C(O)C1O[C@H]1OCC(O)C(O)C1O (some centres not stated)	0	15	0	-	-
CCc1ccc(NC2=CC(=O)C(=O)c3ccccc32)cc1	5.4	0	0	0	0
COCCn1c(C)cc(/C=N/NC(=O)c2cc3ccccc3cc2O)c1C	0	0	0	-	-
COc1ccc(/C=C/c2ccc(=O)n(Cc3ccccc3)n2)cc1	0	15	0	0	0
COc1cccc(C2C3=C(N=c4s/c(=C\c5ccc(O)cc5)c(=O)n42)c2ccccc2CC3)c1OC (configuration not stated)	0	0	0	0	0
CC(C)OC(=O)c1cc(C(=O)c2cc(Br)ccc2O)coc1=N	0	0	0	0	0
O=C(CSc1nnnn1-c1ccccc1)c1ccco1	0	0	0	0	0
Cc1cc(Nc2ccc(Br)cc2)nc(-c2ccccc2O)n1	0	29	0	0	0
SMILES	aDG glyco up	GRIN3A LBD mod	FAS TE block	ADAM17 inh	ADAM10 inh
Oc1ccccc1-c1cc(-c2ccccc2)n[nH]1	0	0	0	0	0
COc1ccc(Br)cc1CNC(=O)CCN1C(=O)COc2ccccc21	0	23	0	0	0
S=C(Nc1ccccc1)Nc1ccc(Cl)cn1	0	0	0	-	-
O=C(NCCC1=CCCCC1)C(=O)NCC(c1ccco1)N1CCN(c2ccc(F)cc2)CC1 (configuration not stated)	0	10.0	0	0	0
O=C(Nc1ccc2c(c1)OCCO2)c1cnc2ccccn2c1=O	0	0	0	0	0
O=C(Nc1ccc(-c2noc(-c3ccccc3F)n2)cc1)c1cccs1	0	29	0	0	0
CCCCCCn1c(=O)n2n(c1=O)[C@@H]1CN(S(=O)(=O)c3ccc(C)cc3)C[C@]1(O)[C@@H](OC(=O)NC1CC1)C2	0	-	0	0	0
O=C(OC(C(=O)Nc1ccc(Cl)c(C(F)(F)F)c1)c1ccccc1)C1=COCCO1 (configuration not stated)	0	13	0	0	0
O=C(O)c1ccc(N/N=C/c2ccc(-c3cccc(Cl)c3)o2)cc1	0	0	0	0	0
C/C(=N\NC(=O)CCC(=O)O)c1c(-c2ccccc2)c2cc(Br)ccc2[nH]c1=O	0	0	0	0	0
CCn1c(O)c(/C=C2\C=Nc3ccccc32)sc1=Nc1ccccc1	0	12.0	0	0	0
CSc1ccccc1NC(=O)Nc1ccc(F)c(Cl)c1	0	42	0	0	0
Cc1cc(C)n2ncnc2n1	0	0	0	0	0
O=C(/C=C/c1ccco1)OCn1nnc2ccccc2c1=O	0	0	0	0	0
O=C(Cn1c2ccccc2c(=O)c2ccccc21)N/N=C/c1cc([N+](=O)[O-])ccc1N1CCCCC1	0	0	0	0	0
COc1cc(CC(=O)Nc2cccc(SC)c2)cc(OC)c1OC	0	0	0	0	0
COc1ccc(N2CCN(C(=O)CCC(=O)N3CCOc4ccc(C)cc43)CC2)cc1	0	0	0	0	0
Cc1cc(C2=NNC(=NC3CC3)SC2)c(C)n1-c1c(C)n(C)n(-c2ccccc2)c1=O	0	0	0	0	0
Cn1nc(C(C)(C)C)c([N+](=O)[O-])c1C(=O)Nc1ccc(Br)cc1	0	0	0	0	0
C=CCn1c(C)cc(C(=O)COC(=O)c2n[nH]c(=O)c3ccccc23)c1C	0	0	0	0	0
O=C(NN1C(=O)/C(=C/c2ccc(O)c(O)c2)SC1=S)c1ccccc1	0	13	0	0	0
O=[N+]([O-])c1cccc(/C=C/c2nc(C=Nc3ccc4ccccc4c3)c(O)o2)c1	0	11.1	0	0	0
Nc1cc2nsnc2cc1Br	6.6	0	0	0	0
O=C(CC1S/C(=N/N=C/c2c[nH]c3ccccc23)NC1=O)Nc1ccccc1 (configuration not stated)	0	0	0	0	0
C/C=C/CSc1nc2c(c(=O)[nH]c(=O)n2C)n1C(C)C	0	0	0	0	0
SMILES	aDG glyco up	GRIN3A LBD mod	FAS TE block	ADAM17 inh	ADAM10 inh
O=C(O)c1ccc(Cl)c(NC(=O)C2CCN(S(=O)(=O)c3ccc4c(c3)OCCO4)CC2)c1	0	-	0	0	0
CC1CCN(Cc2cnc(Cl)s2)CC1	0	0	0	0	0
NS(=O)(=O)c1ccc2nc(NC(=O)c3ccc4ncsc4c3)sc2c1	0	30	0	-	-
CC1=N/C(=C\c2ccccc2Cl)C(=O)O1	0	0	0	0	0
COc1ccc(Cl)cc1NC(=O)COC(=O)CCc1cc(OC)c(OC)c(OC)c1	0	0	0	0	0
CCN(CC)C(=O)c1[nH]cnc1C(=O)NCc1ccc(CNC(=O)OC(C)(C)C)cc1	0	0	0	0	0

Assay outcomes deposited in PubChem BioAssay by several laboratories.
